Source: publication PMC5540273 (PLoS ONE, 2017)

Assays:
Settings in all cases: concentration: 1 μM, replicates: in singlicate; n = 1
MYLK = tested on: MYLK
MYO3A = tested on: MYO3A
MYO3B = tested on: MYO3B
NDR1 = tested on: T1, NDR1
T1 construct: gene STK38

NDR2 = tested on: NDR2
NEK10 = tested on: NEK10
NEK11 = tested on: NEK11
NEK1 = tested on: NEK1
NEK2 = tested on: NEK2
NEK3 = tested on: NEK3
NEK4 = tested on: NEK4
NEK5 = tested on: NEK5
NEK6 = tested on: NEK6
NEK7 = tested on: NEK7
NEK9 = tested on: NEK9
NIK = tested on: T2, NIK
T2 construct: gene MAP3K14

NIM1 = tested on: T3, NIM1
T3 construct: gene MGC42105

NLK = tested on: NLK
OSR1 = tested on: T4, OSR1
T4 construct: gene OXSR1

PAK1 = tested on: PAK1
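Note: KINOMEscan kinase panel screen.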

Row | SMILES | %Inh (MYLK) [%] | %Inh (MYO3A) [%] | %Inh (MYO3B) [%] | %Inh (NDR1) [%] | %Inh (NDR2) [%] | %Inh (NEK10) [%] | %Inh (NEK11) [%] | %Inh (NEK1) [%] | %Inh (NEK2) [%] | %Inh (NEK3) [%] | %Inh (NEK4) [%] | %Inh (NEK5) [%] | %Inh (NEK6) [%] | %Inh (NEK7) [%] | %Inh (NEK9) [%] | %Inh (NIK) [%] | %Inh (NIM1) [%] | %Inh (NLK) [%] | %Inh (OSR1) [%] | %Inh (PAK1) [%]
1 | COc1cc2ncn(-c3cc(OCCCc4ccccc4)c(C(N)=O)s3)c2cc1OC [GSK205189] | 23 | 3 | 0 | 0 | 0 | 0 | 0 | 0 | 36 | 0 | 0 | 0 | 0 | 0 | 6 | 0 | 0 | 0 | 2 | 36
2 | CCC(=O)c1c(-c2ccccc2)c2cc(Cl)ccc2c(=O)n1Cc1cc(C(=O)NC2CC2)n(C)n1 | 0 | 4 | 0 | 0 | 0 | 0 | 0 | 10 | 0 | 13 | 16 | 0 | 8 | 0 | 0 | 0 | 1 | 0 | 0 | 20
3 | Cc1cccc(-c2cc(-c3c[nH]nc3-c3ccccn3)ccn2)c1 [GW679395] | 32 | 7 | 0 | 15 | 0 | 24 | 0 | 0 | 0 | 3 | 0 | 7 | 0 | 0 | 0 | 19 | 6 | 32 | 0 | 24
4 | Cc1nc(N(C)[C@H]2CN(C(=O)CC#N)CC[C@H]2C)c2cc[nH]c2n1 | 10 | 0 | 9 | 0 | 13 | 0 | 0 | 0 | 0 | 3 | 4 | 11 | 7 | 0 | 0 | 0 | 0 | 7 | 0 | 0
5 | Nc1nccc2scc(-c3ccc4c(c3)CCN4C(=O)Cc3ccccc3)c12 [GSK2576924] | 4 | 11 | 5 | 27 | 3 | 9 | 0 | 0 | 4 | 10 | 0 | 14 | 0 | 0 | 18 | 23 | 8 | 0 | 7 | 18
6 | CCCNC(=O)Nc1ccc(Oc2ncnc3ccn(C)c23)cc1 | 0 | 0 | 40 | 3 | 0 | 0 | 0 | 0 | 0 | 33 | 0 | 0 | 13 | 0 | 11 | 0 | 0 | 0 | 17 | 17
